Laboratory results as given in PubChem BioAssay (NCI).
The panel holds about 83,000 compounds, 20% with a hit somewhere; the sample as a whole holds those more often.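 Negative percent growth values reflect cell death: -40 means 40% of the cells present at the start died, and -100 means all died.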

Tests used:
Assay in all cases: NCI-60 one-dose screen, 48 h (100 = growth as untreated, 0 = no growth, -100 = all killed)
Details in all cases: 10 µM unless noted; active means growth percent below 10; inactive means the rest
NCI-H23 lung = test system: NCI-H23 lung
NCI-H226 lung = test system: NCI-H226 lung
NCI-H322M lung = test system: NCI-H322M lung
HOP-62 NSCLC = test system: HOP-62 NSCLC
NCI-H460 lung = test system: NCI-H460 lung
NCI-H522 lung = test system: NCI-H522 lung
A549/ATCC NSCLC = test system: A549/ATCC NSCLC
786-0 renal = test system: 786-0 renal
COLO 205 colon = test system: COLO 205 colon
DU-145 prostate = test system: DU-145 prostate
K-562 leukemia = test system: K-562 leukemia
MALME-3M melanoma = test system: MALME-3M melanoma
MDA-MB-231 breast = test system: MDA-MB-231 breast
RXF 393 renal = test system: RXF 393 renal
SF-268 CNS = test system: SF-268 CNS
SF-295 CNS = test system: SF-295 CNS
SF-539 CNS = test system: SF-539 CNS
UACC-257 melanoma = test system: UACC-257 melanoma
M14 melanoma = test system: M14 melanoma

Measured: growth

CCOC(=O)N1C2CCC(C2)N1C(=O)OCC
inactive: NCI-H23 lung 104% | NCI-H226 lung 91.9% | NCI-H322M lung 115% | HOP-62 NSCLC 108% | NCI-H460 lung 108% | NCI-H522 lung 91.5% | A549/ATCC NSCLC 107% | 786-0 renal 101% | COLO 205 colon 110% | DU-145 prostate 104% | K-562 leukemia 94.6% | MALME-3M melanoma 104% | MDA-MB-231 breast 115% | RXF 393 renal 106% | SF-268 CNS 97% | SF-295 CNS 106% | SF-539 CNS 132% | UACC-257 melanoma 107% | M14 melanoma 108%

CCOC(=O)C1C(=O)C=C(c2cc(OC)c(OC)c(OC)c2)CC1c1sc(N(C)Cc2ccccc2)nc1Cl (configuration not stated)
inactive: NCI-H23 lung 87.3% | NCI-H226 lung 74.1% | NCI-H322M lung 83.2% | HOP-62 NSCLC 78.3% | NCI-H460 lung 86.3% | NCI-H522 lung 67% | A549/ATCC NSCLC 71.6% | 786-0 renal 85.9% | COLO 205 colon 97.1% | DU-145 prostate 106% | K-562 leukemia 66.4% | MALME-3M melanoma 104% | MDA-MB-231 breast 82.9% | RXF 393 renal 81.5% | SF-268 CNS 73.6% | SF-295 CNS 89.3% | SF-539 CNS 95.6% | UACC-257 melanoma 90.4% | M14 melanoma 92%

CCN(CC)c1ccc(/C=N/N=C(N)N)cc1
inactive: NCI-H23 lung 65.7% | NCI-H226 lung 84.5% | NCI-H322M lung 87.7% | HOP-62 NSCLC 54.8% | NCI-H460 lung 23.3% | NCI-H522 lung 27.1% | A549/ATCC NSCLC 44.6% | 786-0 renal 72.4% | COLO 205 colon 30.2% | DU-145 prostate 55.5% | K-562 leukemia 26.3% | MALME-3M melanoma 58.9% | MDA-MB-231 breast 66% | RXF 393 renal 68% | SF-268 CNS 45.7% | SF-295 CNS 27.8% | SF-539 CNS 51.8% | UACC-257 melanoma 47.9% | M14 melanoma 42.4%
